The source of these data is PubChem BioAssay (NCI).

Structures are written as SMILES. Compounds without any hit were thinned out: in the full panel of roughly 83,000, 20% have a hit.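 Plates (96-well) were seeded with cells, treated with compound at one concentration, and incubated for 48 hours before percent growth was determined.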 Values without a mark were called inactive. The source made the active and inactive calls. The calls were made as follows: active = growth percent below 10; inactive = the rest.

Some test systems named below: SK-MEL-2 melanoma; EKVX NSCLC; SN12C renal; UO-31 renal; TK-10 renal; ACHN renal; CAKI-1 renal; A498 renal; CCRF-CEM leukemia; MOLT-4 leukemia.
Experiment in all cases: NCI-60 one-dose screen, 48 h (100 = growth as untreated, 0 = no growth, -100 = all killed)
Holding throughout (settings): 10 µM unless noted

As for `CC(=O)c1ccc(Br)c([N+](=O)[O-])c1`, the growth is 102% in the assay on SK-MEL-2 melanoma; 104% in the assay on EKVX NSCLC; 104% with SN12C renal; 90.7% with UO-31 renal; 91.5% in the assay on TK-10 renal; 111% in the assay on ACHN renal. The growth in the assay on CAKI-1 renal was -7.58% (active); in the assay on A498 renal it was 76.9%; in the assay with CCRF-CEM leukemia it was 98.1%; in the assay on MOLT-4 leukemia, 96.8%.

With `Nc1ncnc2c1N=C(c1ccc3c(c1)OCO3)CC(c1ccc(Cl)cc1)N2` (stereo not given), the growth in the assay on SK-MEL-2 melanoma was 58.1%; in the assay with EKVX NSCLC, 71.1%; in the assay with SN12C renal, 93.3%; with UO-31 renal, 55.8%; in the assay with TK-10 renal, 99.7%; with ACHN renal, 77.8%. Further, the growth with CAKI-1 renal was 74%; with A498 renal, 87%; in the assay with CCRF-CEM leukemia it was -33.1% (active); in the assay on MOLT-4 leukemia, 69.4%.

As for `Cc1ccc(OC2=C(C#N)C(=N)N3C(=NN2)Sc2c(C)ccc(C)c23)cc1`, the growth was 121% with SK-MEL-2 melanoma; 91.5% with EKVX NSCLC; 106% with SN12C renal; 82.7% in the assay on UO-31 renal; 129% in the assay on TK-10 renal; 99% in the assay on ACHN renal. Moreover, the growth in the assay with CAKI-1 renal is 86%; in the assay with A498 renal, 94.9%; with CCRF-CEM leukemia it was 94.9%; with MOLT-4 leukemia it was 89.1%.

Turning to `O=C1CCCN1C(O)CCN(Cc1ccccc1)Cc1ccc(Cl)cc1` (stereo not given), the growth in the assay with SK-MEL-2 melanoma was 101%; with EKVX NSCLC, 101%; in the assay on SN12C renal, 101%; in the assay on UO-31 renal, 84.9%; in the assay on TK-10 renal, 109%; with ACHN renal it was 108%. Further, the growth in the assay with CAKI-1 renal is 97.3%; with A498 renal it was 109%; in the assay with CCRF-CEM leukemia, 91.7%; with MOLT-4 leukemia it was 89.9%.

Consider `CCOC(OCC)c1cnc2nc(NC(C)=O)[nH]c(=O)c2n1`, for which the growth is 95.4% in the assay with SK-MEL-2 melanoma; 109% in the assay with EKVX NSCLC; 101% with SN12C renal; 82.6% in the assay with UO-31 renal; 104% in the assay with TK-10 renal; 103% in the assay with ACHN renal. Moreover, the growth with CAKI-1 renal was 102%; in the assay with A498 renal it was 73%; in the assay on CCRF-CEM leukemia, 107%; in the assay with MOLT-4 leukemia, 103%.

For `CN1CCC2(CC1)N=C(SCC(=O)Nc1cnc3ccccc3c1)C(c1ccc(Br)cc1)=N2`, the growth in the assay on SK-MEL-2 melanoma was -31.2% (active); in the assay on EKVX NSCLC, 37.9%; with SN12C renal, 31.1%; in the assay with UO-31 renal it was -12.5% (active); with TK-10 renal it was 30.1%; with ACHN renal it was 5.39% (active). Further, the growth was 8.73% (active) in the assay on CAKI-1 renal, 44.6% with A498 renal, 4.53% (active) in the assay with CCRF-CEM leukemia and 1.51% (active) in the assay with MOLT-4 leukemia.

For `CC(=O)O[C@H]1CC[C@]2(C)[C@H]3CC=C4[C@@H]5CC(C)(C)CC[C@]5(C(=O)OCC(COC(=O)C(Cl)Cl)(COC(=O)C(Cl)Cl)NC(=O)C(Cl)Cl)CC[C@@]4(C)[C@]3(C)CC[C@H]2C1(C)C`, the growth with SK-MEL-2 melanoma is 77.7%; with EKVX NSCLC it was 65%; with SN12C renal, 71.8%; in the assay with UO-31 renal it was 62.5%; in the assay on TK-10 renal, 78.1%; in the assay with ACHN renal, 62.4%. The growth was 63% with CAKI-1 renal, 93.2% with A498 renal, 64.8% with CCRF-CEM leukemia and 44.9% in the assay on MOLT-4 leukemia.

Turning to `C#CCNc1nc(NCCNC(=O)CCl)nc(N(C)CCCCc2ccccc2)n1`, the growth in the assay on SK-MEL-2 melanoma was 98.9%; in the assay on EKVX NSCLC, 102%; in the assay on SN12C renal, 77.1%; in the assay with UO-31 renal, 82.4%; in the assay on TK-10 renal, 97.7%; in the assay on ACHN renal, 100%. Also, the growth in the assay with CAKI-1 renal was 95.2%; in the assay with A498 renal, 99.2%; in the assay on CCRF-CEM leukemia, 23.8%; with MOLT-4 leukemia, 43.3%.

`CCN(CC)CCNC(=O)n1cc(-c2ccncc2)c(-c2cc(Cl)cc(OC)c2)n1`: the growth in the assay with SK-MEL-2 melanoma was 92.3%; in the assay on EKVX NSCLC it was 43.4%; with SN12C renal it was 70.2%; with UO-31 renal, 43.8%; with TK-10 renal it was 30.1%; with ACHN renal, 57.1%. Besides, the growth in the assay on CAKI-1 renal is 68.1%; in the assay on A498 renal, 63.7%; in the assay on CCRF-CEM leukemia, 83.3%; in the assay with MOLT-4 leukemia, 82.1%.

In the case of `N/C(=N\OC(=O)c1ccccc1)C(C(=O)NOC(=O)c1ccccc1)C1CCCCC1` (stereo not given), the growth in the assay with SK-MEL-2 melanoma is 121%; with EKVX NSCLC it was 66.8%; in the assay on SN12C renal, 89.1%; in the assay with UO-31 renal it was -50.5% (active); in the assay on TK-10 renal, 92.6%; with ACHN renal, 25.6%. Besides, the growth in the assay with CAKI-1 renal is -55.3% (active); in the assay on A498 renal, 86.2%; in the assay on CCRF-CEM leukemia it was 30%; with MOLT-4 leukemia, 55.9%.

On to `COc1ccc(-c2cc(C(=O)Nc3ccc(Br)cc3)nc3[nH]c(=O)sc23)cc1`, for which the growth in the assay on SK-MEL-2 melanoma is -5.01% (active); with EKVX NSCLC it was 37.2%; with SN12C renal, 20.4%; in the assay with UO-31 renal, 28.6%; in the assay on TK-10 renal, 19.9%; in the assay on ACHN renal, 54.8%. For the same compound, the growth in the assay on CAKI-1 renal is 34.6%; with A498 renal, -2.87% (active); in the assay with CCRF-CEM leukemia, 29.8%; in the assay on MOLT-4 leukemia it was 27.8%.

Take `O=C(N/N=C/c1ccccc1O)c1ccncc1`: the growth in the assay on SK-MEL-2 melanoma is 55.9%; in the assay with EKVX NSCLC, 36.9%; with SN12C renal, 78%; with UO-31 renal, 33.5%; in the assay with TK-10 renal, 57.7%; in the assay on ACHN renal it was 56.8%. Further, the growth is 41.3% with CAKI-1 renal, 87.7% with A498 renal, 29.1% in the assay with CCRF-CEM leukemia and 9.31% (active) with MOLT-4 leukemia.

`CC(C)CCSc1nc(-c2ccc(F)cc2)c(C#N)c(N2CCCCC2)n1`: the growth with SK-MEL-2 melanoma is 85.7%; in the assay on EKVX NSCLC it was 97.2%; with SN12C renal, 107%; with UO-31 renal, 80.4%; with TK-10 renal, 97.4%; in the assay with ACHN renal it was 91.8%. For the same compound, the growth was 75.6% with CAKI-1 renal, 88% in the assay on A498 renal, 89.9% in the assay on CCRF-CEM leukemia and 70% in the assay on MOLT-4 leukemia.

For `COc1cc(C2CC(=O)Nc3c2cnn3C)cc(OC)c1OC` (stereo not given), the growth in the assay with SK-MEL-2 melanoma was 113%; in the assay with EKVX NSCLC, 119%; in the assay on SN12C renal, 114%; with UO-31 renal, 90.7%; in the assay on TK-10 renal, 117%; in the assay on ACHN renal it was 108%. The growth was 106% in the assay on CAKI-1 renal, 113% in the assay on A498 renal, 114% with CCRF-CEM leukemia and 102% in the assay on MOLT-4 leukemia.
